# Measurements as given in PubChem BioAssay AID2734 (National Center for Advancing Translational Sciences (NCATS), 2010).
# Records with an inconclusive call do not appear. Calls of active or inactive are those of the source. The call rests on the fitted dose curve; in most records, active means well fitted inhibition curve with a large enough effect; inconclusive means small, poorly fitted or top-dose-only effect, or effect the other way; inactive means no such curve, though single readings can be large or run the other way.
# Assay: High Content Assay for Compounds that inhibit the Assembly of the Perinucleolar Compartment: DNA Intercalation/PicoGreen Displacement Assay
# Conditions: fluorescence (intercalation counter-screen); series mostly up to 57.1 µM; activity change, negative = displacement: at the top concentration
# Excerpt: High Content Assay for Compounds that inhibit the Assembly of the Perinucleolar Compartment
# NIH Chemical Genomics Center [NCGC]
# NIH Molecular Libraries Probe Centers Network [MLPCN]
# Assay Submitter (PI): Sui Huang, Northwestern University, Feinberg School of Medicine, Cell and Molecular Biology, Chicago, Illinois.
# The perinucleolar compartment (PNC) is a non-membrane-bound nuclear subdomain that is associated with but structurally distinct from the nucleolus. The PNC is a heritable trait, in which the number of PNCs per cell in daughter cells often mimics that of their mother cells. The PNC is heterogeneous in shape, is stable through interphase, disassembles during mitosis, and reassembles in early G1. The PNC is concentrated with newly synthesized RNA polymerase III (pol III) RNAs (MRP RNA, RNAse P H1 RNA, hY RNAs[hY1, 2, 5], Alu RNA, and SRP [7SL] RNA) and RNA binding proteins (nucleolin, PTB, CUG-BP, KSRP, Raver1, Raver2, and Rod).
# Extensive in vitro studies have shown that the PNC is unique to tumor cells and preferentially forms in tumor cells derived from solid tissues. Examination of cancer cell lines from various origins and malignant capacities has shown that PNC prevalence correlates with the malignancy of tumors and has the potential to be developed as a pan-cancer prognostic marker.
# Although the PNC is associated with a DNA locus and a handful of components have been identified, much remains to be investigated regarding the structure and function of the PNC and its mechanistic link to cancer. We have previously shown that PNC prevalence reduction is a valid strategy to identify compounds that can be used to study the structure and function of the PNC. It is necessary, however, to create a screening platform that is able to test a large number of compounds in an automated fashion. Here we report the development and robustness of an automated whole-cell phenotypic image-based screening assay that is capable of identifying such compounds.
# Therefore, we conducted a DNA intercalation/displacement assay on the lead candidates in order to exclude compounds with this mechanism of action. PicoGreen is a DNA intercalator that becomes excitable at 488 nm and emits at 520 nm when bound to DNA. Compounds which displace the dye will decrease fluorescence intensity and were considered DNA intercalators/displacers. In order to rule out potential fluorescence artifacts, a measurement of compound plus DNA only was also calculated.
# 1. A supercoiled plasmid (pBR322) was diluted to 200 ng/ml in TE and 2 ul was dispensed into 1536 well black plates Multidrop Combi.(ThermoFisher).
# 2. Followup compounds dissolved in 100% DMSO were transferred using a pintool (23 nl).
# 3. Compounds were incubated in the presence of DNA for 30 minutes at room temperature.
# 4. A baseline signal was measured using an Envision PMT based plate reader using a 488 nm excitation filter and a 520 nm emission filter.
# 5. The PicoGreen dye (Invitrogen) was diluted in TE and 2 ul/well was dispensed to the 1536 well plate using a Multidrop Combi.
# 6. Plates were incubated at 37 C for 10 minutes prior to being read on the envision plate reader. 100 ng/ml of Propidium Iodide was used as the positive intercalation control.
Compound,"activity change, negative = displacement",Potency
CC(=O)Nc1ccc(S(=O)(=O)Oc2ccc3c(c2)C(C)=CC(C)(C)N3)cc1,-2.67% (inactive),
O=C(Nc1ccc(NC(=O)C2CC2)cn1)c1ccccc1Cl,-4.55% (inactive),
Nc1cccc(-c2nc3ccc(N)cc3s2)c1,-8.75% (inactive),
O=C1C(=Cc2cccs2)C(=O)c2ccccc21,-20.6% (inactive),
Cc1cc(C)c(S(=O)(=O)/N=C2/C=C(Sc3ncn[nH]3)C(=O)c3ccccc32)cc1C,,12.6 µM (active)
O=C1C(=O)c2ccc(-c3ccccc3)cc2-c2ccccc21,,4.47 µM (active)
Cc1ccccc1C(=O)NNC(=S)Nc1cccc(C(F)(F)F)c1,6.92% (inactive),
CCN(CC)c1ccc(N=Cc2ccccc2[N+](=O)[O-])cc1,,3.16 µM (active)
CCOC(=O)NC1(Nc2ccc(C)cc2)Oc2ccccc2O1,11.9% (inactive),
CSc1nc(-c2ccc(C)cc2)nc(C(Cl)Cl)n1,47.4% (inactive),
CC(/C=C/c1ccccc1)=N/NC(=O)c1cc([N+](=O)[O-])cc([N+](=O)[O-])c1,-6.33% (inactive),
Nc1ccc2c(c1)C(=O)C(=O)c1ccccc1-2,,12.6 µM (active)
O=C(Nc1cccnc1)c1cccs1,1.26% (inactive),
CSc1nnc2c3ccccc3n(CCc3ccccc3)c2n1,27.3% (inactive),
Cc1ccc(Cl)cc1N(CC(=O)N1CCCCCC1)S(C)(=O)=O,9.65% (inactive),
COC(=O)c1ccc(CSc2ccccc2C)o1,8.83% (inactive),
CC(=O)/C(C#N)=C1\NC(=O)C(Cc2ccc(C)c(C)c2)S1 (configuration not stated),13.5% (inactive),
CCOC(=O)c1c(NC(=O)c2c(-c3ccccc3)noc2C)sc(C)c1-c1ccccc1,11.5% (inactive),
O=c1[nH]cnc2c1C(c1ccccc1[N+](=O)[O-])c1c(nc[nH]c1=O)O2,6.43% (inactive),
CCCNC1=C(N(C(C)=O)c2cccc(F)c2)C(=O)c2ccccc2C1=O,-5.87% (inactive),
C/C(=N/OCO/N=C(/C)c1ccc(F)cc1)c1ccc(F)cc1,11.4% (inactive),
CCOC(=O)CSc1nc2c(sc3ccc([N+](=O)[O-])cc32)c(=O)n1Cc1ccco1,24.2% (inactive),
Cc1ccc(NC2=C/C(=N/S(=O)(=O)c3cccs3)c3ccccc3C2=O)cc1,,3.55 µM (active)
O=[N+]([O-])c1cc(/C=N/Nc2nc3ccccc3[nH]2)c(O)cc1O,,22.4 µM (active)
Cc1cc(=O)[nH]c(N=N/C(=N/Nc2ccccc2C)c2ccccc2)n1,,2 µM (active)
O=C1C(Nc2ccccc2)=C/C(=N/S(=O)(=O)c2cccs2)c2ccccc21,,2.82 µM (active)
CCN(CC)C(=S)SSC(=S)N(CC)CC,36% (inactive),
